# According to PubChem BioAssay AID449762 (Southern Research Specialized Biocontainment Screening …, 2010):
# Screen size: about 330,000 compounds; about 1,900 (0.58%) were called active. Another 4% or so got no clear call; they are omitted. No stated cut-off is given here; in the data, inconclusive means inhibition above about 70% without an active follow-up result; inactive means below that. A selection follows. Results with a measured potency or affinity are listed apart.
# Assay: M. tuberculosis growth inhibition, HTS (AID 449762);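 further: bacterial growth assessed after seven days of incubation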
# Conditions: M. tuberculosis H37Rv growth inhibition, 7H9 media; at 25 µM; active compounds read high
row,SMILES,inhibition
1,COc1ccccc1Cn1c(=S)[nH]c2cc(C(=O)NCC3CCCO3)ccc2c1=O (stereo not drawn),2.37% (inactive)
2,CC(=O)N1CCc2c(sc(NC(=O)C3CC3)c2-c2nc3ccccc3s2)C1,15.3% (inactive)
3,CC(=O)Nc1scc(C)c1-c1nc2ccccc2s1,26% (inactive)
4,Cc1ccccc1NC(=O)Cn1c(C)nc2ccc(NC(=O)C3CC3)cc2c1=O,2.87% (inactive)
5,NS(=O)(=O)c1ccc(N2N=C(c3ccccc3)CC2c2ccccc2)cc1 (stereo not drawn),16.9% (inactive)
6,NS(=O)(=O)c1ccc(N2N=C(c3ccccc3)CC2c2ccc(F)cc2)cc1 (stereo not drawn),12.8% (inactive)
7,O=C(O)c1ccccc1C(=O)NCCc1c(C(=O)O)[nH]c2ccc(Cl)cc12,7.67% (inactive)
8,COc1cccc(NC(=O)CSc2nc3ccccc3c(=O)n2CCCC(=O)NCCCN2CCOCC2)c1,-10.7% (inactive)
9,CCOC(=O)c1ccc(NC(=O)Nc2ccc(F)cc2)cc1,0.77% (inactive)
10,CCOC(=O)c1ccc(NC(=S)NCCc2ccc(OC)c(OC)c2)cc1,47.4% (inactive)
11,O=C(O)C1CCN(c2ccc(S(=O)(=O)N3CCOCC3)cc2[N+](=O)[O-])CC1,-9.82% (inactive)
12,Cn1cnc(C(=O)NC2CCN(C(=O)OC(C)(C)C)CC2)c1C(=O)NC1CCN(C(=O)OC(C)(C)C)CC1,-7.54% (inactive)
13,CC(C)Cn1c(N2CCN(C(=O)c3cccs3)CC2)nc2ccccc21,-9% (inactive)
14,CCn1c(N2CCN(C(=O)/C=C/c3ccccc3)CC2)nc2ccccc21,6.08% (inactive)
15,CSc1nc2ccccc2n1CC(=O)Nc1c(C)n(C)n(-c2ccccc2)c1=O,-4.84% (inactive)
16,CCOc1ccc(CN2C(=O)c3ccccc3C2C(=O)NC(C)CC)cc1OC (stereo not drawn),2.03% (inactive)
17,O=C(NCc1ccco1)c1ccc(-c2ccccc2Cl)o1,-1.96% (inactive)
18,COc1ccc(CCC(=O)OC(C)C(=O)c2ccc(C)cc2)cc1 (stereo not drawn),-2.54% (inactive)
19,COc1ccc(Sc2ncnc3onc(C)c23)cc1,3.37% (inactive)
20,Cc1noc2ncnc(Sc3c(Cl)cccc3Cl)c12,47.8% (inactive)
21,O=C(O)/C=C/C(=O)Nc1ccccc1-c1ccccc1NC(=O)/C=C/C(=O)O,3.08% (inactive)
22,CCn1nc(C)c(CCC(=O)O)c1C,4.75% (inactive)
23,Cc1ccc(/C=C/C(=O)OCC(=O)NCCc2ccc(S(N)(=O)=O)cc2)o1,-0.03% (inactive)
24,COc1ccc(/C=N/Nc2ncnc3scc(-c4ccccc4)c23)cc1OC,-0.49% (inactive)

row,SMILES,inhibition
1,COc1cccc(/C=N/Nc2ncnc3scc(-c4ccccc4)c23)c1OC,8.3% (inactive)
2,CC1CCCCN1C(=O)Nc1ccccc1Cl (stereo not drawn),-0.25% (inactive)
3,O=S(=O)(c1ccc(S(=O)(=O)N2CCN3CCCC3C2)cc1)N1CCCC1 (stereo not drawn),-15.1% (inactive)
4,CCOC(=O)c1sc(NC(=O)CSc2nc3ccccc3s2)c(C(=O)OCC)c1C,12.6% (inactive)
5,Cc1c(O)cc2n(c1=O)-c1ccc(Cl)cc1C2(C)C,-11.1% (inactive)
6,CCc1c(O)cc2n(c1=O)-c1ccc(Cl)cc1C2(C)C,-2.84% (inactive)
7,Cc1ccsc1C1Nc2ccc3ncccc3c2C2=C1C(=O)CCC2 (stereo not drawn),2.32% (inactive)
8,O=C(Nc1ccc(Cl)cn1)Nc1ccccc1F,-4.27% (inactive)
9,COCCn1c(=NC(=O)c2cc(Cl)sc2Cl)sc2cc(S(N)(=O)=O)ccc21,-0.08% (inactive)
10,C=CCn1c(=NC(=O)c2cc(Cl)sc2Cl)sc2cc(S(N)(=O)=O)ccc21,-3.02% (inactive)
11,Oc1ccccc1CN1CCN(C(O)(c2ccccc2)c2ccccc2)CC1,12.9% (inactive)
12,N/C(=N\OC(=O)c1cc(Cl)ccc1Cl)c1ccccn1,30% (inactive)
13,COc1cc(OC)c(C(=O)O/N=C(\N)c2ccccn2)cc1OC,7.81% (inactive)
14,C=CC[C@@H](CC(=O)N[C@@H](CO)Cc1ccccc1)C(=O)N[C@H](COC(=O)[C@@H](CC=C)Cc1ccc(F)cc1)C(C)(C)C,-11% (inactive)
15,CCc1ccc(/C=C2/C(=O)N(c3ccccc3)C(=S)N2CC(=O)OC)s1,10.2% (inactive)
16,CCc1ccc(/C=C2/C(=O)N(CC)C(=S)N2C)s1,12.3% (inactive)
17,O=c1cc(CSc2ccc([N+](=O)[O-])cc2)nc2sccn12,-11.9% (inactive)
18,CCN(CC)CCCNC(=O)c1cc2c(Cl)nc3ccccc3c2s1,5.92% (inactive)
19,O=C(NCCCN1CCCC1)c1cc2c(Cl)nc3ccccc3c2s1,9.47% (inactive)
20,O=[N+]([O-])c1ccc(C(=S)N2CCN(Cc3ccccc3)CC2)cc1,6.67% (inactive)
21,CCCCOC(=O)Nc1ccc(S(=O)(=O)Nc2nc(C)cc(C)n2)cc1,0.81% (inactive)
22,CCCCOC(=O)Nc1ccc(S(=O)(=O)Nc2cc(C)nc(C)n2)cc1,50.1% (inactive)
23,O=C(CSC(=S)N1CCCCC1)c1ccccc1,69.2% (inactive)
24,O=c1c(-c2ccc(O)cc2)coc2cc(O)ccc12,3.16% (inactive)

row,SMILES,inhibition
1,Cc1oc2cc(O)ccc2c(=O)c1-c1cnn(-c2ccccc2)c1,-3.21% (inactive)
2,CCc1ccc(-c2cc(C(=O)Nc3c(C)n(C)n(-c4ccccc4)c3=O)c3ccccc3n2)s1,5.93% (inactive)
3,Cc1[nH]n(-c2ccccc2)c(=O)c1/C=N/N(c1ccccc1)c1ccccc1,62.4% (inactive)
4,CCC(=O)N/C(N)=N/c1nc(C)c2cc(C)c(C)cc2n1,7.41% (inactive)
5,Cc1cc2nc(/N=C(\N)NC(=O)N3c4ccccc4Sc4ccccc43)nc(C)c2cc1C,-0.79% (inactive)
6,Cc1ccc2nc(N=C(N)N)nc(C)c2c1,12.5% (inactive)
7,CCCC(=O)N/C(N)=N/c1nc(C)c2cc(C)ccc2n1,45.9% (inactive)
8,COc1ccc(C(=O)Nc2cnccn2)cc1[N+](=O)[O-],-6.82% (inactive)
9,O=C(CCN1C(=O)c2ccccc2C1=O)Nc1nc2ccccc2s1,10.8% (inactive)
10,NC(=O)[C@@H]1CC2(CC(c3cccc(NC(=O)[C@H]4CCC(=O)N4)c3)=NO2)CN1C(=O)COc1ccc(Cl)cc1 (stereo partly drawn),0.87% (inactive)
11,Cc1cccc(C(=O)Nc2cccc3cccnc23)c1,25.4% (inactive)
12,O=C(CSCc1ccccc1Cl)Nc1c[nH]c(=O)[nH]c1=O,1.55% (inactive)
13,CC(O)CNc1nc2c(c(=O)n(Cc3ccc(Cl)c(Cl)c3)c(=O)n2C)n1C (stereo not drawn),6.85% (inactive)
14,Cn1c(NCC(O)c2ccccc2)nc2c1c(=O)n(Cc1ccc(Cl)cc1)c(=O)n2C (stereo not drawn),48.9% (inactive)
15,CCOC(=O)c1ccc(COC(=O)CNC(=O)CNC(=O)Cc2ccccc2)cc1,-12.4% (inactive)
16,COc1cc(OC)c(NC(=O)CCCNC(=O)Cn2cnc3sc(C)c(C)c3c2=O)cc1Cl,-3.56% (inactive)
17,CCN(CC(=O)Nc1ccc(NC(C)=O)cc1)C(=O)c1ccccc1SCC(=O)N1CCCC1,6.02% (inactive)
18,O=C(NCCOc1ccccc1F)c1cccc(S(=O)(=O)N2CCN(c3ccccc3)CC2)c1,4.44% (inactive)
19,c1ccc2nc(-c3ccncc3)ccc2c1,-14.1% (inactive)
20,c1ccc(-c2ccc3ccccc3n2)cc1,-0.21% (inactive)
21,Cc1cc(C)c(C#N)c(SCC(=O)c2cc(C)n(CCc3ccccc3)c2C)n1,-0.68% (inactive)
22,O=C(NCCCN1CCOCC1)c1ccc(Sc2ccc(F)cc2)c([N+](=O)[O-])c1,-0.04% (inactive)
23,COc1ccc(NC(=O)CNC(=O)C2CCCCC2)cc1,13.5% (inactive)
24,NS(=O)(=O)c1ccc(NC(=O)CSC2CCCCC2)cc1,-6.63% (inactive)

row,SMILES,inhibition
1,CCC(C)NC(=O)CN1C(=O)NC2(CCOc3ccccc32)C1=O (stereo not drawn),7.03% (inactive)
2,CC(C)C1(C(C)C)OC(=O)c2ccccc21,0.62% (inactive)
3,CCCn1ncc(CN2CCC(Cc3cccc(F)c3)(C(=O)OCC)CC2)c1C,-1.6% (inactive)
4,N=c1n(Cc2ccccc2)c2ccccc2n1CC(O)COc1ccccc1 (stereo not drawn),14.3% (inactive)
5,COc1ccc(OCC(O)Cn2c(=N)n(Cc3ccccc3)c3ccccc32)cc1 (stereo not drawn),26.5% (inactive)
6,CC(=O)CCC(=O)N1CCCC(CNC(=O)c2ccc(-c3ccccc3)cc2)C1 (stereo not drawn),-4.64% (inactive)
7,CSCC(=O)N1CCCC(CNC(=O)c2ccc(-c3ccccc3)cc2)C1 (stereo not drawn),3.04% (inactive)
8,CC(C)(C)OC(=O)C[C@H]1C/C=C\C[C@H](CC(=O)NCCO)C(=O)NC[C@H](c2ccccc2)OC1=O,-2.46% (inactive)
9,COc1cccc(N(C(=O)CNC(=O)c2ccco2)C(C(=O)NC2CCCC2)c2ccncc2)c1 (stereo not drawn),0.28% (inactive)
10,O=C(O)CCCn1cc(NC(=O)COc2ccccc2)cn1,1.85% (inactive)
11,O=C(Cc1ccc(Cl)cc1)NCCCn1ccnc1,0.59% (inactive)
12,Clc1ccc(SCCn2ccnc2)cc1,-6.09% (inactive)
13,CCNCCNC(=O)c1c(O)c2c([nH]c1=O)CCCC2,-0.1% (inactive)
14,Cc1nn(Cc2ccc(Cl)cc2Cl)c(C)c1NC(=O)CCl,70.1% (inactive)
15,Cc1ccc(CCNC(=O)C2CC(c3cccc(F)c3)=NO2)cc1 (stereo not drawn),0.56% (inactive)
16,C=CCOc1ccc(CNc2nccs2)cc1OC,-5.03% (inactive)
17,C=CCOc1c(Cl)cc(CNc2nccs2)cc1OC,56.1% (inactive)
18,CCCOc1ccc(C(=O)N/N=C/c2c[nH]c3ccc(Br)cc23)cc1,1.55% (inactive)
19,Cc1cc(Nc2ccccc2)c2c([N+](=O)[O-])cc(C)c(C)c2n1,6.4% (inactive)
20,COc1ccccc1Nc1cc(C)nc2c(C)ccc([N+](=O)[O-])c12,-0.28% (inactive)
21,COC(=O)C1=C(COc2ccc(C=O)cc2OC)NC(=O)NC1c1cc(C)ccc1C (stereo not drawn),-8.91% (inactive)
